Screening data from PubChem BioAssay.
TRHR enhancer: qHTS for Small Molecule Agonists and Allosteric Enhancers of Human TRH Receptor: Primary Screen for Enhancers; Thyrotropin-releasing hormone receptor (Homo sapiens), P34981; TRHR cells, fluo-8 calcium fluorescence, EC20 TRH enhancement; enhancement, % at 2 µM; 360,000 tested, 0.66% active; AID 493056, 2011; in the data active = enhancement above about 30%; also: 0% is about no effect
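Enhancer read-out: after compound pinning and an initial kinetic agonist-mode read, an EC20 of TRH (10 nM final) was injected and fluo-8 calcium signal (Ex 480/Em 530) followed at 1 s/cycle for 100 cycles in TRHR-expressing cells.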
D1 agonist: Allosteric Agonists of the Human D1 Dopamine Receptor: qHTS. D(1A) dopamine receptor (Homo sapiens), P21728. HEK293 T-REx D1 cells, calcium flux, agonist mode. activation, % at 2 µM. 360,000 tested, 1% active; also: 0% is about no effect
Target sequence (P21728 whole entry, looked up): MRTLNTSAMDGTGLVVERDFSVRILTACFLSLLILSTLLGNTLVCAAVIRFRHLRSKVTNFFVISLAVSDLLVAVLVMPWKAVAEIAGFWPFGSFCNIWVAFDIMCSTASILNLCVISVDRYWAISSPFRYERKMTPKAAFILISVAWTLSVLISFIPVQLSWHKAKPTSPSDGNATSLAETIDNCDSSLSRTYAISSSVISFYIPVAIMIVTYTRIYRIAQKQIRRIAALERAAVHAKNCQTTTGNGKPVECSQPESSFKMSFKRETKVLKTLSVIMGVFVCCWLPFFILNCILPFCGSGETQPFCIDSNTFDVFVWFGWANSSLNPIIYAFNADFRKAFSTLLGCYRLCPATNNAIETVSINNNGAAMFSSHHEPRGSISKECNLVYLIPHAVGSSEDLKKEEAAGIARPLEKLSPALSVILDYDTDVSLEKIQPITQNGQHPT
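Agonism was scored from calcium flux recorded over 180 s (1 read/s) after pintool compound addition, following a 10-cycle baseline. Cells were inducible force-coupled HEK293 TREx D1, plated overnight at 30 C and loaded with no-wash calcium dye.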
D1 PAM: Potentiators of Human D1 Dopamine Receptor: qHTS. D(1A) dopamine receptor (Homo sapiens), P21728. HEK293 TREx D1 cells, calcium flux, dopamine EC20 potentiation. potentiation, % at 10 µM. 360,000 tested, 0.036% active. AID 504651, 2011; in the data active = potentiation above about 30%; also: 0% is about no effect
TRHR agonist: qHTS for Small Molecule Agonists and Allosteric Enhancers of Human TRH Receptor: Primary Screen for Agonists; Thyrotropin-releasing hormone receptor (Homo sapiens), P34981; TRHR cells, calcium flux fluo-8, FDSS agonist mode; activation, % at 2 µM; 360,000 tested, 0.18% active; AID 493084, 2011; also: 0% is about no effect
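TRHR-expressing cells loaded with fluo-8 calcium dye; 23 nL library compound pin-transferred, kinetic FDSS fluorescence (Ex 480/Em 530) recorded about 180 s for agonist-induced calcium release, before a 10 nM TRH EC20 addition for potentiator mode.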
D1 antagonist: Antagonist of Human D 1 Dopamine Receptor: qHTS; D(1A) dopamine receptor (Homo sapiens), P21728; HEK293 TREx D1 cells, calcium flux, dopamine EC80; active compounds read low; activity change, negative = inhibition, % at 10 µM; 360,000 tested, 3.2% active; in the data active = activity change below about -30%; also: % is scaled to controls: 0 for no effect and ±100 for the full control effect
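Allosteric or orthosteric antagonism assessed as attenuation of the calcium response to EC80 dopamine, added 180 s after compound, in induced HEK293 Trex D1 cells loaded with no-wash calcium dye.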
* = called active by the depositor; ! = not active in a repeat. An excerpt weighted towards active compounds, which were near 4.6% of everything screened. Rule as the data show it, unless noted: active = activation above about 30%; inactive = the rest.

SMILES	TRHR enhancer	D1 agonist	D1 PAM	TRHR agonist	D1 antagonist
O=C(c1ccc(COc2ccc(Cl)cc2)o1)N1CCN(Cc2ccc3c(c2)OCO3)CC1	-7	11	-11	2	-43*
Fc1ccc(CNc2nc(-c3ccc(Cl)cc3)cc(C(F)(F)F)n2)cc1	10	26	2	0	-2
CC(=O)N1N=C(c2ccccc2)CC1c1cccs1 (stereo unspecified)	-3	2	-6	-1	10
Cc1cc(C(=O)N2CCN(c3ccc([N+](=O)[O-])cc3)CC2)no1	4	12	-1	0	-26
COc1cccc(NS(=O)(=O)c2ccc3[nH]cc(C(=O)NC4CC4)c(=O)c3c2)c1	2	-1	-7	0	-6
CC(=O)Nc1nonc1-c1nnc(SCC(=O)Nc2ccc(C)c(Cl)c2)n1-c1ccccc1	-1	-1	0	0	3
Cc1ccc(S(=O)(=O)CC2CSc3nnc(C)c(=O)n32)cc1 (stereo unspecified)	-1	1	1	0	8
CCN1C(=NCC(C)C)N[C@@H](c2cccc(F)c2)C(C(=O)OC)=C1C	-12	6	-2	1	-33*!
CCOc1ccc(OCC(=O)Nc2ccc(S(N)(=O)=O)cc2)cc1	1	2	-5	-1	-34*
O=C(NCc1ccccc1F)C1CC(=O)N(c2ccc3c(c2)OCCO3)C1 (stereo unspecified)	-4	1	4	0	-2
CC(Sc1nnc(-c2ccc(Cl)cc2Cl)n1Cc1ccccc1)C(=O)Nc1nccs1 (stereo unspecified)	0	0	2	-2	-46*
CCCc1cc(=O)[nH]c2nnc(SCC(=O)N3CC(C)OC(C)C3)n12 (stereo unspecified)	2	3	-2	0	-65*
CCOC(=O)c1c(S(=O)(=O)N2CCCC(C(=O)N(C)Cc3ccccc3)C2)c(C)n(C)c1C (stereo unspecified)	4	-1	-3	-1	8
Cc1ccc(NC(=O)C2CCCN(C(=O)c3ccc(Cl)cc3)C2)cc1C (stereo unspecified)	-1	-2	5	-1	6
Cc1ccc(-c2noc(-c3cccnc3N(C)Cc3ccc(Cl)cc3)n2)cc1	5	0	-2	0	1
c1ccc(-c2cncnc2)cc1	-7	2	2	1	-32*
COc1ccc2[nH]c(=O)c(CN(Cc3cccs3)C(=S)Nc3cccc(C)c3)cc2c1	-9	4	-6	-1	-32*
COc1cc(OC)c(OC)cc1/C=C/c1nc2cc3ccccc3cc2c(=O)n1-c1ccccc1Br	0	78*	1	13	-19
CC(C(=O)Nc1ncc([N+](=O)[O-])s1)N1C(=O)c2ccccc2S1(=O)=O (stereo unspecified)	1	4	-4	1	-35*
Oc1ccc(Br)cc1/C=N/NC(=S)NCCc1ccccc1	2	3	-9	0	17
CCOC(=O)N1CCN(C(=O)c2oc3ccc(S(=O)(=O)N4CCOCC4)cc3c2C)CC1	34*	25	-9	-1	-18
Cc1nn(C)c(C(=O)NNC(=O)Nc2cccc(C(F)(F)F)c2)c1Cl	-16	10	-6	0	-30*
O=S(=O)(c1ccc2c(c1)OCO2)N1CCN(S(=O)(=O)c2c(F)cccc2F)CC1	-2	0	-7	0	-18
Cc1ccc(CNc2ncccc2-c2nc(-c3ccc(Cl)cc3)no2)cc1	6	3	0	1	3
O=C(/C=C/c1cccc(OCc2ccccc2)c1)c1cccnc1	-10	9	-7	0	-37*
C=CCn1c(SCC(=O)Nc2ccc(OC)cc2)nnc1-c1cnccn1	7	1	32*	0	-9
O=C(CSc1ccc(C(F)(F)F)cc1[N+](=O)[O-])Nc1ccccc1	0	37*	-8	-1	-13
